Screen size: about 69,000 compounds; about 8,600 (12%) showed an effect of 50% or more. Shown is part of a subset that was picked to be rich in strong results.
The compounds below were run on Plasmodium berghei (assay: Screen against P. berghei liver stage (PbLuc), transformed with Luciferase, at 10uM). Details: tested at 10 uM.
Format: functional, HepG2

Structure (SMILES) | INHIBITION [%]
CCCN(C(=O)CN1CCn2c(nnc2C2CC2)C1)C1=CCCCC1 | 18.7
CCOCCCn1c(NC(=O)c2ccnc(C)n2)nc2ccccc21 | 25.4
CNc1cncc(C2CCCN2C(=O)Cn2c(=O)oc3ccccc32)n1 (stereo unspecified) | 23.4
CCN(CC)C(=O)c1ccc(Cl)c(NC(=O)c2cc(C(C)C)on2)c1 | 43
O=C1CC(c2ccncc2)C2(CCN(C(=O)c3cccs3)CC2)N1 (stereo unspecified) | 73
O=S(=O)(c1ccc(F)cc1)N1CCCCC1c1cc[nH]n1 (stereo unspecified) | 13
Cc1ccccc1CN1C[C@@H]2COC[C@]2(CNC(=O)C2CCC2)C1 | 43
COc1ccc(C2OC(COc3ccc(C)cc3)=NN2C(C)=O)cc1 (stereo unspecified) | -13.6
O=C1CCCC2=Nc3nonc3NC(c3ccccc3Cl)C12 (stereo unspecified) | 12.3
CS(=O)(=O)N1CCc2ccc(C(=O)N3CCn4ncnc4C3)cc21 | -4.68
COc1ccccc1C1=NOC(CC2(C(=O)NC(C)C)CCOCC2)C1 (stereo unspecified) | -29.8
CCCc1noc(CN2CCC(C(=O)Nc3cnn(CC)c3)CC2)n1 | 22.3
CC(C)c1nnc2n1CCN(Cc1nc(-c3ccoc3)no1)C2 | 17.45
CCCc1nnc(N2CCN(c3ccccc3Cl)CC2)o1 | -15.3
O=C(O)C1(Cc2ccc(-c3cccs3)cc2)CCNC1 (stereo unspecified) | 35.55
CC(C)c1nc(C2CCCN(C(=O)CCCn3ccnc3)C2)no1 (stereo unspecified) | -19.4
C=C(C)Cn1nnc(C2(NC(=O)c3ccccc3)CCCC2)n1 | 71.2
Cn1c(N)c2c(=O)n(C)c(-c3ccc(Cl)cc3Cl)cc2c(C#N)c1=O | 66
CN1CCCN(c2nccc(-c3cc(C(=O)O)ccn3)n2)CC1 | 41.4
Cn1nnc2c1CCN(S(C)(=O)=O)C2COCc1ccccc1 (stereo unspecified) | 53
C=C(C)CN(CC)C(=O)Nc1ccccc1CN(C)C(C)=O | 28.7
CN(C)C(=O)c1ccc(-c2cscn2)cc1 | 14.6
COCC(=O)N1CC(C(=O)NCC2CC2)C2(CCOCC2)C1 (stereo unspecified) | 15.8

Structure (SMILES) | INHIBITION [%]
Cc1nn(C)c(C)c1C1CCCN1C(=O)Cc1cn2ccsc2n1 (stereo unspecified) | 21.1
CCC(=O)N1CCC[C@]2(C(=O)N(C)C)CN(c3ccccn3)C[C@@H]2C1 | 34.2
O=C1NC(c2ccccc2)=N[C@@]12CC[C@@H]1CN(Cc3cccnc3)C[C@@H]12 | 33
c1ccc(-n2cc(CN3CCCC3Cn3cccn3)nn2)cc1 (stereo unspecified) | -18
O=C(O)CCc1cc2n(n1)CCN(Cc1ccc3[nH]ccc3c1)C2 | -15.7
CC(C)Oc1cccc(C(=O)Nc2nncs2)c1 | -16.8
Cc1nnc(CN2CCN(C(C)c3nc(C4CC4)no3)CC2)o1 (stereo unspecified) | -33.7
CN(C)CCNC(=O)[C@H]1C[C@H]2CN(C(=O)NCc3ccccc3)C[C@@H]1O2 | -0.27
O=c1[nH]c(COc2ccc(Cl)cc2)nc2c1CCNC2 | -9.66
CN(C)c1nc(NCCCN2CCc3ccccc32)ncc1F | 55.1
CCc1c(NCc2ccc(F)cc2)cnn1CC(C)C | 22.6
Cc1nc(CN2CCN(S(=O)(=O)N3CCCCC3)CC2)oc1C | 19.4
Cc1[nH]ccc1C(=O)N1CCN(C)C2(CCC(=O)N(C)CC2)C1 (stereo unspecified) | -2.39
COCCN(Cc1ccccc1)C(=O)c1csc(-c2nnc[nH]2)n1 | 24.7
COc1ccc(COCC(O)CN2CCC(c3ccn[nH]3)CC2)cc1 (stereo unspecified) | 44.1
NC1CCC(n2cc(C(=O)NC3COc4ccccc43)nn2)CC1 (stereo unspecified) | -28
c1cnn(Cc2nnc3n2CCCN(Cc2ccsc2)C3)c1 | 32.4
Cc1cc(C(=O)N2CCCCC2c2nc(C)cs2)[nH]n1 (stereo unspecified) | 35.7
CNc1cccc(CC2COCCN(C(=O)c3cncs3)C2)n1 (stereo unspecified) | 16.35
Cn1ncc2c1C(COCC1CC1)CN(Cc1ccsc1)C2 (stereo unspecified) | 4.57
Cc1ccc(CN2CC[C@H]3OCC[C@@H](C(=O)NCC4CC4)[C@@H]3C2)s1 | 5.96
CCCC(=O)N1CCC(Nc2nc(O)cc(-c3ccsc3)n2)CC1 | 10.7
COCCN1CCC2(CC1)CN(C(=O)N(C)C)c1ccc(C)cc12 | 26.2

Structure (SMILES) | INHIBITION [%]
Cc1nc(C)n(CC2CN(CCOc3ccccc3C#N)CCO2)n1 (stereo unspecified) | -15.5
COc1ccccc1OC1CN(Cc2ccc(C(=O)O)cc2)C1 | 14.3
O=C(O)c1ccccc1-n1cnc(CN2CCCc3ccccc32)c1 | 23
Cc1nc(-c2ccsc2)ccc1C(=O)NCCC(=O)N1CCCC1 | 49.6
Cc1cccc(N2CCN(CCC(=O)NCc3cccnc3)CC2)c1 | 27.6
CN(C)CCN1CCC2(CCCN(C(=O)C3CCC3)C2)CC1 | 33
c1cc(-c2noc(CN3CCn4c(nnc4C4CC4)C3)n2)cs1 | -14.65
CC(C)c1nc(CS(=O)(=O)Cc2noc(C3CC3)n2)cs1 | 47.6
O=C(c1cncc(Br)c1)N1CCCc2ccc(F)cc21 | 67.4
CCn1cc(CN(C)S(=O)(=O)c2cnn(C)c2)cn1 | 7.66
c1ccc2sc(CN3CCCC3c3noc(C4CC4)n3)nc2c1 (stereo unspecified) | 78
O=C(COCCOc1ccccc1)NC1CCN(C(=O)C2CC2)CC1 | 29.9
Cc1nc(CN2CCCC2c2ccsc2)nc2ccccc12 (stereo unspecified) | 53.8
CCN1CCc2c(cccc2NC(=O)N(C)C2CCSC2)C1 (stereo unspecified) | 50.8
CCSc1ncc(CN2CCN(c3nc(C)ncc3C)CC2)cn1 | 56.6
Cc1cnn(CCNCc2cccc(C#N)c2)c1 | 32.2
CC(O)(CCc1ccccc1)CNC(=O)c1ccsc1 (stereo unspecified) | 50.2
O=C(O)c1nc(SCc2ccccc2)ncc1Br | 32.4
COc1cc(N2CCCC(c3nccn3Cc3cccnc3)C2)ncn1 (stereo unspecified) | 2.69
O=C(c1cccn1Cc1cccs1)N1CCSCC1 | 9.64
CCOc1ccccc1CN(C)C(C)c1nc(-c2cccnc2)no1 (stereo unspecified) | 24.2
Cc1ccc(-c2cc(N)c(=O)n(C(C)C(N)=O)n2)o1 (stereo unspecified) | -6.88
Cc1cccc(N2CCN(CCNC(=O)C(C)n3cncn3)CC2)c1 (stereo unspecified) | 55.5

Structure (SMILES) | INHIBITION [%]
CC(C)=CCN1CCN(C(=O)c2cc(C)n[nH]2)[C@H]2CS(=O)(=O)C[C@H]21 | -6.67
O=C(O)CCn1ccc2c(nnc3c(-c4ccc(F)cc4)cnn32)c1=O | 63.6
CCCn1nccc1NC(=O)c1ccc(Cl)c(N2CCNC2=O)c1 | 57
CCCC1c2cccn2CCN1C(=O)c1cc(CC)no1 (stereo unspecified) | 44.1
CCc1ncc(C(=O)N2CCCN(C3CCCCC3)CC2)cn1 | 37.7
CC(c1cccc(-c2ncccc2F)c1)N(C)C (stereo unspecified) | -17.4
Cc1cc(N[C@H]2CN(CC(C)(C)N3CCOCC3)C[C@@H]2C2CC2)ncn1 | 35.8
Cc1nccn1-c1ccc(=O)n(CCNC(=O)c2cccs2)n1 | 18.7
Cc1cnnn1Cc1nnn2c1CN(Cc1cccs1)CCC2 | 45.8
O=C([C@H]1CCCO1)N1CC[C@H](O)[C@@H]1Cc1ccncc1 | 33.2
CCOc1nnc(CN2CCN(CCOC)C(C)C2)s1 (stereo unspecified) | 51.7
CN(C)Cc1nc2c(o1)CN(C(=O)c1ccncc1F)C2 | 24.9
c1ccc(-c2cc(CN3C[C@H]4CC[C@@H](C3)N(CC3CCC3)C4)on2)cc1 | 86.8
CC(C)c1ccc(OCCNC(=O)CN2CCN(C)CC2C)cc1 (stereo unspecified) | 32.7
CS(=O)(=O)N1CCN(Cc2csc(-c3ncccn3)n2)CC1 | 56.8
COc1ccc2c(ccn2CCC(=O)NCCCC(=O)O)c1 | 24.7
Nc1ccc(C(=O)N2C[C@H]3CC[C@@H](C2)N(Cc2ccccc2)C3)cn1 | -20.8
CC(C)OCCOCc1cccc(NC(=O)NCc2ccncc2)c1 | -18.2
CC(=O)N1CCOCC2(CCN(Cc3ccc(C)s3)CC2)C1 | 20.2
CCOc1ccc(NC(=O)C2OC(c3cccs3)=NN2C(C)=O)cc1 (stereo unspecified) | 11.5
Cc1ccc(N2C[C@H]3CCC[C@@]3(COc3cccnc3)C2)nn1 | -44.2
CCc1cnc(C)nc1NC1CC(=O)N(CC2CCCCC2)C1 (stereo unspecified) | -20.8
COCC(=O)NCc1cc(=O)n2c(n1)CN(Cc1ccccc1)CCC2 | 25.8

Structure (SMILES) | INHIBITION [%]
CC(C)NC(=O)CNC(=O)C12CCC(=O)N1c1cc(Cl)ccc1S2 (stereo unspecified) | 73.6
O=C(Cn1cccn1)NCC1(c2ccccc2)CC1 | -8.3
Cc1cc(C)cc(CNC(c2ccccc2)c2nccn2C)c1 (stereo unspecified) | 41.15
O=S(=O)(c1cccs1)N1Cc2nc(CN3CCCC3)oc2C1 | 67.5
Cc1cccc(CN2CCc3[nH]nc(C(=O)N4CCOCC4)c3C2)n1 | 65.9
CNS(=O)(=O)c1cc(C)c2[nH]c(=O)cc(C)c2c1 | 56
O=C1CCCCN1CCc1nc(-c2cccnn2)no1 | 52.9
CN(CC1CCOCC1)C1CCCN(c2ccccn2)C1 (stereo unspecified) | 18.805
CN(C)C(=O)N1CCN(C(=O)c2ccn3ccnc3c2)CC1 | 7.97
CCCS(=O)(=O)N1Cc2ccnn2CC(c2nc(C)no2)C1 (stereo unspecified) | 28.2
O=C(CCNS(=O)(=O)c1ccc(F)c(F)c1)NCc1ccoc1 | 35.4
Cc1cc(C)c2nc(CNCCNS(C)(=O)=O)cc(O)c2c1 | 43.9
CS(=O)(=O)NCCC(=O)Nc1ccccc1N1CCc2ccccc21 | 40.5
O=C(c1cccnc1)N1CCCC2(COCCN(c3ccccc3)C2)C1 (stereo unspecified) | 29.7
c1cnc2c(-c3nccn3C[C@@H]3CCCN4CCCC[C@H]34)cccc2c1 | 20.2
COc1c(C)cnc(CN2CCC(N(C)S(C)(=O)=O)CC2)c1C | -21.9
COCCNc1ncc(-c2cccc(F)c2)c(-c2nccn2C)n1 | 25.8
O=c1cc2c(nn1CN1CCN(c3ccccc3)CC1)CCC2 | 16.6
O=C1CCC2(CCN(Cc3nccs3)CC2)N1Cc1ccccc1 | 11.4
